Measurements as given in the supplement of paper PMC11732987, “Enantioselective OTUD7B fragment discovery through chemoproteomics screening and high-throughput optimisation” (Communications Chemistry, 2025).
A number with no mark means an inactive call.

Assays:
Test in all cases: log2 ratio of Biotin-Ahx-Ub-VS probe labelling (fragment/DMSO); higher = less target engagement (more negative = stronger competition), active = hit call of the paper (q ≤ 0.05, log2 ratio ≤ -1)
Details in all cases: compound concentration: 200 uM; treatment time: 3 h
ALG13 = biological target: T1, ALG13 (UniProt Q9NP73)
T1 sequence (whole entry): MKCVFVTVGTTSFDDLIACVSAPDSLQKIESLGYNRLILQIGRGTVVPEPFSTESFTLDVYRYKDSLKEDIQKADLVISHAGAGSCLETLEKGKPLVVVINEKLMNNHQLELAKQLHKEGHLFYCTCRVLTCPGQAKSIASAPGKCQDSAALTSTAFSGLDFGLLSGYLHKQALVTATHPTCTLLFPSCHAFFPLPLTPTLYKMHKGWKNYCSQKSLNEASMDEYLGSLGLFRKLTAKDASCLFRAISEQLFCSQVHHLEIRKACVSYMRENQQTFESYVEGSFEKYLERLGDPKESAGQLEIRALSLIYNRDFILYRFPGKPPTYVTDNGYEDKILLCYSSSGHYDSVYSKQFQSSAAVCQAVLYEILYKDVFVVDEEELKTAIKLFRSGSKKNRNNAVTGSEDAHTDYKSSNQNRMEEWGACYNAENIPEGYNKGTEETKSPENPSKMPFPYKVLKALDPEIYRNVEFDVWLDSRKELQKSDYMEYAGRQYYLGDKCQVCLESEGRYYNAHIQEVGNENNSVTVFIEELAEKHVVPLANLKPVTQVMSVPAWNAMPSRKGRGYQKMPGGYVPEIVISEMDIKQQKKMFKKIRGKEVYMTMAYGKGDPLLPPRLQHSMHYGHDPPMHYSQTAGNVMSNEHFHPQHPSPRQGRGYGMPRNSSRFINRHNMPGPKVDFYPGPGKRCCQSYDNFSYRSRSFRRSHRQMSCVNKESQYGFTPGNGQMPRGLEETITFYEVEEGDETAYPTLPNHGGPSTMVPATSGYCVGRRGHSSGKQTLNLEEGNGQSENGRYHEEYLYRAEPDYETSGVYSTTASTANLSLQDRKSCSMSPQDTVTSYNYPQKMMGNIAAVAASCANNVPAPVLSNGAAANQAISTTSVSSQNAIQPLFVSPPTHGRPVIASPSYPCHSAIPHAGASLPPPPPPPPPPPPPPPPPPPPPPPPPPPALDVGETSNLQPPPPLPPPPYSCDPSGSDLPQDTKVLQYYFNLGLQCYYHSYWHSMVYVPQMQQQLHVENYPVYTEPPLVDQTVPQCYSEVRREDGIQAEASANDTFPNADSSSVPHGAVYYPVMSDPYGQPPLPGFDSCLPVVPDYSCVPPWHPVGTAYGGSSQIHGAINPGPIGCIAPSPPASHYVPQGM
Method in brief: (§1)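 Fragment (200 µM) or vehicle was incubated for 3 h with triplicate HEK293T lysate samples of 495 µg, which were then treated with Biotin-Ahx-Ub-VS at 0.5 µM final for 1 h. Labelled DUBs were enriched on NeutrAvidin, digested with LysC and trypsin, and analysed by diaPASEF LC-MS/MS. Values are average log2 fragment/vehicle ratios from an unpaired t-test on global-median-normalised Spectronaut label-free quantities, using proteins with ≥2 unique peptides.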

ATXN3 = ATXN3 (UniProt P54252)
Method in brief: as §1

BAP1 = biological target: T2, BAP1 (UniProt Q92560)
T2 sequence (whole entry): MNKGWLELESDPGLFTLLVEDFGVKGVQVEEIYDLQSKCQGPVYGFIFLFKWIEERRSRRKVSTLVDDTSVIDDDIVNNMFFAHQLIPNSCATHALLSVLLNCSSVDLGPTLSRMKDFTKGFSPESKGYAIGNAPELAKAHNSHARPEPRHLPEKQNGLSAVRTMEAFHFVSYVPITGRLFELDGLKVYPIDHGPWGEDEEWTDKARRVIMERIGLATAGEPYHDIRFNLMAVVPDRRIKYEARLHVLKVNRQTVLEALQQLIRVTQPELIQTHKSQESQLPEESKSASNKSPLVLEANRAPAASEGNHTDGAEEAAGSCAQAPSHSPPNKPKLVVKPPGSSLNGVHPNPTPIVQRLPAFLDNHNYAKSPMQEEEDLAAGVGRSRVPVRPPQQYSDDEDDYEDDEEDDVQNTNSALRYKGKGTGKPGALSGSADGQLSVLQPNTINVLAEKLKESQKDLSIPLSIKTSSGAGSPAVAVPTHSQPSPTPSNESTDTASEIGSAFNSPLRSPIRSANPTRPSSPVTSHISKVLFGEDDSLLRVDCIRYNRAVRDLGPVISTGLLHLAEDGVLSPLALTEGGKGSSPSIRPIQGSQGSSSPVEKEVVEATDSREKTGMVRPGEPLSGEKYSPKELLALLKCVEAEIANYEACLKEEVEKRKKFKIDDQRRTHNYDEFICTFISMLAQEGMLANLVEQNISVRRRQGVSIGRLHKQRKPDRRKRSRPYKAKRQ
Method in brief: as §1

EIF3F = EIF3F (UniProt O00303)
Method in brief: as §1

EIF3H = EIF3H (UniProt O15372)
Method in brief: as §1

FAM105A = biological target: T3, FAM105A (UniProt Q9NUU6)
T3 sequence (whole entry): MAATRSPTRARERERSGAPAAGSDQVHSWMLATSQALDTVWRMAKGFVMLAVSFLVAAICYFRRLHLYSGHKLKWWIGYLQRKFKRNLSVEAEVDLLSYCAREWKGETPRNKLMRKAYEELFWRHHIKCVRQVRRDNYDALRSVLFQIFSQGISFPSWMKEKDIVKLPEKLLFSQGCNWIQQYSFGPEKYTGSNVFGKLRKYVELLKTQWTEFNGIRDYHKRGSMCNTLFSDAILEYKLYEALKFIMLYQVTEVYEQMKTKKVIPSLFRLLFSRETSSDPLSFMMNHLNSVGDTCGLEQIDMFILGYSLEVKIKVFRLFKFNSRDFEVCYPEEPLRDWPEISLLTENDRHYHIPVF
Method in brief: as §1

OTUB1 = OTUB1 (UniProt Q96FW1)
Method in brief: as §1

OTUD4 = biological target: T4, OTUD4 (UniProt Q01804)
T4 sequence (whole entry): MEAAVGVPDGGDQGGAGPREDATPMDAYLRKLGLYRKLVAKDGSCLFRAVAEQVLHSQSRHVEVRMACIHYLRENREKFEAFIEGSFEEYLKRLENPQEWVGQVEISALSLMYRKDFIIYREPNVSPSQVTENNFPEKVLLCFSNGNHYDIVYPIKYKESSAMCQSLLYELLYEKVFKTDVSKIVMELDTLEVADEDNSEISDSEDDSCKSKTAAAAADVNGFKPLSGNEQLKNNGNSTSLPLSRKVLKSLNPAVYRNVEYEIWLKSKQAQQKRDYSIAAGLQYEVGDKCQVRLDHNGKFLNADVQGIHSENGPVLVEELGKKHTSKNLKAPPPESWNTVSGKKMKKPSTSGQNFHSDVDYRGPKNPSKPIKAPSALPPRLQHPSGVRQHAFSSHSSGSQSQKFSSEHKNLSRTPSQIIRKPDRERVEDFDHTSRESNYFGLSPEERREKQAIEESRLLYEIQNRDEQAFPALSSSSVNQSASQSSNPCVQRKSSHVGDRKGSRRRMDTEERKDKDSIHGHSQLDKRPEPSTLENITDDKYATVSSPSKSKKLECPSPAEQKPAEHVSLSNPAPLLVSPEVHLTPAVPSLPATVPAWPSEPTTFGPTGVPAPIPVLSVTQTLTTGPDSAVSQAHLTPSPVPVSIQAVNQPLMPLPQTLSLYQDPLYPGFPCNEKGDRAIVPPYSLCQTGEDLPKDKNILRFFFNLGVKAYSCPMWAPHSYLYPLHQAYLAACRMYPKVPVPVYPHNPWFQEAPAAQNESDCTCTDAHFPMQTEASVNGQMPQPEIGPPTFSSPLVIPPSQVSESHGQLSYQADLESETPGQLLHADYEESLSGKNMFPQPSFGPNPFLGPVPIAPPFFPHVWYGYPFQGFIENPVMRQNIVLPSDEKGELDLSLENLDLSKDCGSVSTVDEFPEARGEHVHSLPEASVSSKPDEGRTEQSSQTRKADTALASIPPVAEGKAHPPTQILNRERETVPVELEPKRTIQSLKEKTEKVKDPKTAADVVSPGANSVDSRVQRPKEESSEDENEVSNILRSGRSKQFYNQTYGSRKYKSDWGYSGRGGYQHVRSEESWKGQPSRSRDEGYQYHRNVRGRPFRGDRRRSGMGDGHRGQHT
Method in brief: as §1

OTUD5 = biological target: T5, OTUD5 (UniProt Q96G74)
T5 sequence (whole entry): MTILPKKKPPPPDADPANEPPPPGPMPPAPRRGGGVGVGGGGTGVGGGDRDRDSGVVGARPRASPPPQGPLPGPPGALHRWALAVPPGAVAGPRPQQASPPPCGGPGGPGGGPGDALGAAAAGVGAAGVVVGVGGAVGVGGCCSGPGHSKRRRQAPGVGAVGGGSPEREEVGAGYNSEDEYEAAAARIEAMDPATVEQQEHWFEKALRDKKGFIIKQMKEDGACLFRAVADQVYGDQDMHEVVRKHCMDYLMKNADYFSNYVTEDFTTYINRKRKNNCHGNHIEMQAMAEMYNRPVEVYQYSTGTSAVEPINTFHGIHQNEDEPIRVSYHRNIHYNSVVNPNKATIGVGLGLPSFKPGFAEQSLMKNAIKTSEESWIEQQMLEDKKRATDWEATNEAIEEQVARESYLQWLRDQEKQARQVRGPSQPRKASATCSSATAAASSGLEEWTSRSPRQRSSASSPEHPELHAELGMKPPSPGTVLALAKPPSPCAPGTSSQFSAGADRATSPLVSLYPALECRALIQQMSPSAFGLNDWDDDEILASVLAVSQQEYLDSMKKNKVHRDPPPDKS
Method in brief: as §1

Sequence of EIF3H (O15372 whole entry): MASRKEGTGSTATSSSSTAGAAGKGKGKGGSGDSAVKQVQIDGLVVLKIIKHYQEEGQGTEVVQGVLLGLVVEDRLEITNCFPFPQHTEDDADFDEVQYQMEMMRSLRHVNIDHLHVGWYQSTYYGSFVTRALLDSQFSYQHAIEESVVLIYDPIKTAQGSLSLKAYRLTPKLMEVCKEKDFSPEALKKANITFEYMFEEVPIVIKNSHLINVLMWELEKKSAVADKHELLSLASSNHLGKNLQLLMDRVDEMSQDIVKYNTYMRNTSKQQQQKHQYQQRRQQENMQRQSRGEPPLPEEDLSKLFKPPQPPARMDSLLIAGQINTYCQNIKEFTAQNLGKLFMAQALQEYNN
Sequence of ATXN3 (P54252 whole entry): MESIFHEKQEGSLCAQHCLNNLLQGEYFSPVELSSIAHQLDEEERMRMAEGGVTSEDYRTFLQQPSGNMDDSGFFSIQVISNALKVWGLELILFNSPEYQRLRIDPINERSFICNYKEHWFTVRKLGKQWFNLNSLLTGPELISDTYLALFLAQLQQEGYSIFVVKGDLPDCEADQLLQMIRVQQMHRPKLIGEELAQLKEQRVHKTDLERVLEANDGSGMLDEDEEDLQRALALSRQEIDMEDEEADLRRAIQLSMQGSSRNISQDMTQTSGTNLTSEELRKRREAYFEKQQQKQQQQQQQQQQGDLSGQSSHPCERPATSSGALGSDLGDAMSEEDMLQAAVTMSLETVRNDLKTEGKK
Sequence of OTUB1 (Q96FW1 whole entry): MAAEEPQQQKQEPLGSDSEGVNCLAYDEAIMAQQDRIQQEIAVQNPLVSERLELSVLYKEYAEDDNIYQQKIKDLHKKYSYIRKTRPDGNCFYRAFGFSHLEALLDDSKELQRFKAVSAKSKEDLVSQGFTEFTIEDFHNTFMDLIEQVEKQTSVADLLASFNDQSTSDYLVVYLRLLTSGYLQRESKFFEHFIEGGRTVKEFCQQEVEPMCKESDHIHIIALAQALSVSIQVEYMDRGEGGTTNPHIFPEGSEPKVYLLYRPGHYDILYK
Sequence of EIF3F (O00303 whole entry): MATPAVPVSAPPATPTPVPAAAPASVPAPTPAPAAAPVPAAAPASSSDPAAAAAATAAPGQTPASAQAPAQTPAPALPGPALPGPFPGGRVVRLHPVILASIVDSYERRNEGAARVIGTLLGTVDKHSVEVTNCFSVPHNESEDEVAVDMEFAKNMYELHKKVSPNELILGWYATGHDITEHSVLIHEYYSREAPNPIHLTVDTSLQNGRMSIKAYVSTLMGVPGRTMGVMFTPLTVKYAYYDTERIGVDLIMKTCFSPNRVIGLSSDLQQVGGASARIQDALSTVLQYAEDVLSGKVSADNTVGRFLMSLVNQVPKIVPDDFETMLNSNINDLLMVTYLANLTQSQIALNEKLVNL

C#Cc1cccc(NC(=O)CCl)c1
log2 ratio of Biotin-Ahx-Ub-VS probe labelling (ALG13): -0.0771 | log2 ratio of Biotin-Ahx-Ub-VS probe labelling (ATXN3): -0.239 | log2 ratio of Biotin-Ahx-Ub-VS probe labelling (BAP1): -3.08 (active) | log2 ratio of Biotin-Ahx-Ub-VS probe labelling (EIF3F): -0.206 | log2 ratio of Biotin-Ahx-Ub-VS probe labelling (EIF3H): 0.0977 | log2 ratio of Biotin-Ahx-Ub-VS probe labelling (FAM105A): 0.233 | log2 ratio of Biotin-Ahx-Ub-VS probe labelling (OTUB1): -0.135 | log2 ratio of Biotin-Ahx-Ub-VS probe labelling (OTUD4): -0.211 | log2 ratio of Biotin-Ahx-Ub-VS probe labelling (OTUD5): -0.288
